{"source": "PubChem BioAssay (NCI)", "note": "The panel holds about 83,000 compounds, 20% with a hit somewhere; the sample as a whole holds those more often.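 Method: cells in 96-well plates; compound added at one concentration; 48 h incubation; percent growth measured; values under 10 scored active.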 A number with no mark means an inactive call. Active and inactive are the calls of the source.", "data": [{"tested_on": "UO-31 renal", "assay": "NCI-60 one-dose screen, 48 h (100 = growth as untreated, 0 = no growth, -100 = all killed)", "conditions": "10 µM unless noted", "values": [{"compound": "CC(=O)OC[C@]12CCC(C)(C)C[C@H]1[C@@]1(O)[C@H](O)C[C@@H]3[C@@]4(C)CCCNC(C)(C)[C@@H]4CC[C@@]3(C)[C@]1(C)CC2", "growth": "85.8%"}, {"compound": "COC(C(=O)[C@@H](O)[C@@H](C)O)[C@@H]1Cc2cc3cc(O[C@H]4C[C@@H](O[C@H]5C[C@@H](O)[C@H](O)C(C)O5)[C@H](O)C(C)O4)cc(O)c3c(O)c2C(=O)[C@H]1O[C@H]1C[C@@H](O[C@H]2C[C@@H](O[C@H]3C[C@@H](OC)[C@H](O)C(C)O3)[C@@H](O)C(C)O2)[C@H](O)C(C)O1", "note": "(stereo partly specified)", "growth": "64.5%"}, {"compound": "O=C1CNC(c2ccccc2)C(c2ccccc2)N1", "note": "(stereo unspecified)", "growth": "109%"}, {"compound": "CCc1n(Cc2ccc3ccccc3c2)cc[n+]1Cc1ccc2ccccc2c1", "growth": "80.6%"}, {"compound": "O=C(/C=C/c1ccc(Cl)cc1)c1cccc(Nc2nc(Nc3ccccc3)nc(Nc3ccccc3)n2)c1", "growth": "61.8%"}, {"compound": "C=C1C(=O)O[C@H]2[C@H]1CC/C(COC(=O)NCc1cc[nH]c1)=C\\CC[C@@]1(C)O[C@@H]21", "growth": "58.3%"}, {"compound": "CN1CCN(C(=O)c2ccc(NC(=O)Nc3ccc(-c4nc(N5CCOCC5)c5cccn5n4)cc3)cc2)CC1", "growth": "-14.6% (active)"}, {"compound": "O=C1c2cccnc2C(=O)c2c1c(C(=O)NCCn1ccnc1)c1ccccn21", "growth": "61.3%"}, {"compound": "Cc1nn(-c2ccccc2)c(Oc2ccccn2)c1-c1nc2ccccc2s1", "growth": "88.2%"}, {"compound": "CCN(CC)c1nc(SCc2ccccc2Cl)ncc1C", "growth": "102%"}, {"compound": "COc1cc(-c2nc3cc(Cl)c(Cl)cc3[nH]2)ccc1OCC(=O)N=Nc1c(O)[nH]c2ccc([N+](=O)[O-])cc12", "growth": "91.1%"}]}]}
